From PubChem
Sampled rows, rich in hits. Any-hit rate of the full collection: about 2.1%.
Efa HMGR inh – blocks class II HMG-CoA reductase of Enterococcus faecalis; purified E. faecalis HMGR, NADPH absorbance 340 nm kinetic; inhibition, % at 10 µM; 0.41% of 190,000 active; AID 1066;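 active = inhibition above a set limit, the median over all tested compounds plus 3 SD, cut at about 9.5% in these data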;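 also: enzyme runs in reverse so mevalonate oxidation gives rising NADPH absorbance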
Calpain2 inh – inhibitors of pig calpain II; inhibition, % at 16 µM; 0.37% of 220,000 active; purified calpain II, fluorogenic peptide substrate, 30 min;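 active = inhibition above about 50%, limit read from the data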
ROMK primary – modulators of human ROMK potassium channel. Tet-inducible ROMK, thallium flux fluorescence; actives lie on both sides. B-score at 10 µM. 2% of 130,000 active;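 active = signal ratio slope over the read window, or its plate-corrected B-score, at least 3 SD from the plate mean, either direction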;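 also: B-score of the F/F0 ratio slope over 7 to 12 s after thallium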
Target sequence (P48048 whole entry, looked up): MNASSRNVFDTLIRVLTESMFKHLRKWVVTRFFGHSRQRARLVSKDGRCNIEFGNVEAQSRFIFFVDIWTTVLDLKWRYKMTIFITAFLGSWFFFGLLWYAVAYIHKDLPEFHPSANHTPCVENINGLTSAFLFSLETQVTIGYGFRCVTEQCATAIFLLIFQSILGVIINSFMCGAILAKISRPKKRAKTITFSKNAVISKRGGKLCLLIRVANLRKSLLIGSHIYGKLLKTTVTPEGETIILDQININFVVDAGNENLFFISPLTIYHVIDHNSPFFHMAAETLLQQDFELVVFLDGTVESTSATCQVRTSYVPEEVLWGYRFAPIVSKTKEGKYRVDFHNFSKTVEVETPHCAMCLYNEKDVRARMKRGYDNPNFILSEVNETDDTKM
HSV replic up – HSV replication enhancement. HSV replication augmentation in cells, fold increase. maximum fold increase. 0.005% of 220,000 active. AID 1956; in the data active = maximum fold increase above about 1.5; tested in PC3 cells
Arbovirus inh – antivirals against arbovirus infection. arbovirus infection cell-based antiviral screen. inhibition, % at 10 µM. 0.37% of 200,000 active; in the data active = inhibition above about 30%
ROMK retest – confirmation of human ROMK potassium channel modulators. shares compounds with ROMK primary. ROMK thallium flux, fluorescence ratio; active compounds read low. normalized thallium flux (F/F0 slope) at 10 µM. 54% of 3,000 active. AID 1917;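 active = Flux at 10 µM at least 3 SD below or above vehicle control mean in one or both replicates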
Hits are given with their value.

For COc1ccccc1C(=O)N1c2ccccc2Sc2ccccc21 the results were Efa HMGR inh inactive, Calpain2 inh inactive, HSV replic up inactive and Arbovirus inh inactive.
Screening CNC(=O)CS(=O)CC(=O)Nc1cc(OCCOC)c(Cl)cc1Cl (configuration not stated) returned Efa HMGR inh inactive, Calpain2 inh inactive, HSV replic up inactive and Arbovirus inh inactive.
CCCn1c(SCC(=O)Nc2ccccc2N2CCCCC2)nc2c1c(=O)n(C)c(=O)n2C was read as Efa HMGR inh inactive, Calpain2 inh inactive, ROMK primary -2.64, HSV replic up inactive, Arbovirus inh inactive and ROMK retest 0.0639.
For Cn1c(C(=O)NCCN2CCc3ccccc3C2)cc2c(=O)n(C)c3ccccc3c21 the results were Efa HMGR inh inactive, Calpain2 inh inactive, HSV replic up inactive, Arbovirus inh inactive and ROMK retest inconclusive.
For CCOC(=O)C1CCCN(c2ncnc3c2oc2ccccc23)C1 (configuration not stated) the results were Efa HMGR inh inactive, Calpain2 inh inactive, HSV replic up inactive, Arbovirus inh inactive and ROMK retest 0.0544.
Screening CC(C)[C@H](NC(=O)CCCn1nnc2ccccc2c1=O)C(=O)O returned Calpain2 inh inactive and HSV replic up inactive.
For Cc1cc(N)n(-c2ccc(S(=O)(=O)c3ccc(C(C)C)cc3)cc2)n1 the results were Efa HMGR inh inactive, Calpain2 inh inactive, ROMK primary inactive, HSV replic up inactive and Arbovirus inh inactive.
`CCCCCCCCCCn1ccc(=N)cc1` gave Calpain2 inh inactive, ROMK primary -3.6, HSV replic up inactive and ROMK retest inconclusive.
For Cn1c(CN2CCCC(C(=O)c3ccc4c(c3)OCO4)C2)nc2ccccc21 (configuration not stated) the results were Efa HMGR inh inactive, Calpain2 inh inactive, ROMK primary inactive, HSV replic up inactive and Arbovirus inh inactive.
Screening Clc1ccc(CN2C3=NCCN3c3ccccc32)cc1Cl returned Efa HMGR inh inactive, Calpain2 inh inactive, ROMK primary -2.8, HSV replic up inactive, Arbovirus inh inactive and ROMK retest 0.06.
Screening O=C(CCl)N(c1ccc(Cl)cc1)c1c[nH]c2ccccc12 returned Efa HMGR inh inactive, Calpain2 inh inactive, ROMK primary inactive, HSV replic up inactive, Arbovirus inh inactive and ROMK retest 0.0557.
CCOc1cc(CNCCO)cc(Br)c1OCc1ccccc1Cl was read as Efa HMGR inh inactive, Calpain2 inh inactive, ROMK primary inactive, HSV replic up inactive and Arbovirus inh inactive.
For COCCCn1c(N)c(-c2nc3ccccc3n2C)c2nc3ccccc3nc21 the results were Efa HMGR inh inactive, Calpain2 inh inactive, ROMK primary -4.31, HSV replic up inactive, Arbovirus inh 44.1 and ROMK retest 0.0447.
For CC(CSc1nc2ccccc2s1)Cn1c(N2CCCC2)nc2c1c(=O)[nH]c(=O)n2C (configuration not stated) the results were Efa HMGR inh inactive, Calpain2 inh inactive, ROMK primary -3.1, HSV replic up inactive, Arbovirus inh inactive and ROMK retest 0.06.
Screening CC(=O)Oc1ccccc1C1OC(=O)c2ccccc2N1C(C)=O (configuration not stated) returned Efa HMGR inh inactive, Calpain2 inh inactive, ROMK primary inactive, HSV replic up inactive, Arbovirus inh inactive and ROMK retest inactive.
`COc1ccc(CCN2C(=O)CSC2=Nc2ccc(C(C)C)cc2)cc1OC` gave Calpain2 inh inactive, ROMK primary inactive and HSV replic up inactive.
Screening O=C(OC(c1ccc(NS(=O)(=O)c2ccccc2)cc1)(C(F)(F)F)C(F)(F)F)c1ccccc1 returned Efa HMGR inh inactive, Calpain2 inh inactive, ROMK primary -4.5, HSV replic up inactive, Arbovirus inh inactive and ROMK retest 0.062.
`Cc1cc(=O)oc2cc(NC(=S)NCc3ccccn3)ccc12` gave Efa HMGR inh inactive, Calpain2 inh inactive, ROMK primary -6.6, HSV replic up inactive, Arbovirus inh inactive and ROMK retest 0.047.
CC1=NNC(=O)C1C(c1cccc(O)c1)C(C#N)C#N (configuration not stated) was read as Calpain2 inh inactive, ROMK primary -2.4, HSV replic up inactive and ROMK retest inactive.
CCOC(=O)N1CCN(C(=O)c2noc(C(C)C)c2[N+](=O)[O-])CC1 was read as Efa HMGR inh inactive, Calpain2 inh inactive, ROMK primary inactive, HSV replic up inactive, Arbovirus inh inactive and ROMK retest inactive.
Cc1ccc(-c2cc3cccc[n+]3cc2-c2ccc(C)cc2)cc1 was read as Efa HMGR inh inactive, Calpain2 inh inactive, HSV replic up inactive and Arbovirus inh inactive.
Screening COc1ccc(OCC(N)=O)cc1 returned Efa HMGR inh inactive, Calpain2 inh inactive, HSV replic up inactive, Arbovirus inh inactive and ROMK retest inactive.
